# Several values for one entry are separate records, joined by “and”; a condition that tells them apart may be missing. Identical values can stand only once. Unmarked numbers belong to inactive results. Some structures have more than one record in an assay (separate samples or runs), and their calls can disagree. Activity calls are given as the source filed them. The call rests on the fitted dose curve.
# Experiment: qHTS assay to identify small molecule agonists of the estrogen related receptor (ERR) signaling pathway from Tox21 library (AID 1224849); further: nearly all actives have a fitted effect of over 15% in size
# Settings: ERR reporter cell line, ONE-Glo luciferase, 18 h; at 42.5 µM (top of the series)
# Description: National Center for Advancing Translational Sciences [NCATS]
# NIH Chemical Genomics Center [NCGC]
# U.S. Environmental Protection Agency [EPA]
# National Institutes of Environmental Health Sciences [NIEHS]
# National Toxicology Program [NTP]
# Estrogen related receptors (ERRs), the first orphan nuclear receptors discovered, play an important role in the control of cellular energy metabolism. ERRs are required for high-energy production in response to the environmental challenges. ERR-alpha was also identified as an adverse marker for breast cancer progression; ERR-alpha-positive tumors have a poor prognosis. To screen and to identify environmental compounds that perturb the ERR signaling pathways could provide valuable information for potential therapeutic or preventive measures in the treatment of metabolic disease. For identifying ERR agonists, ERR cell line (provided by NTP) has been used to screen Tox21 10K library.
# The ERR cells were dispensed at 2,000 cells/5 ul/well in 1536-well white plates using a Multidrop dispenser. After the assay plates were incubated at a 37 C/5% CO2 incubator for 6 hours, 23 nL of compounds dissolved in DMSO, positive and negative controls or DMSO only was transferred to the assay plate by a pin tool. The plates were incubated at 37 C for 18 hours. 4 ul/well of One-Glo reagent was added into the assay plates using a Flying Reagent Dispenser. After 30-minute incubation at room temperature, the luminescence intensity in the plates was measured using a ViewLux plate reader.
# On the % scale 0 is the no-effect control and ±100 the full control effect.
row,SMILES,"activity change, positive = activation"
1,Cn1cnc([N+](=O)[O-])c1Sc1ncnc2nc[nH]c12,8.83%
2,CCCCc1oc2ccccc2c1C(=O)c1cc(I)c(OCCN(CC)CC)c(I)c1,-36% and -39.6%
3,CC(C(=O)O)c1cccc(C(=O)c2ccccc2)c1 (stereo not given),0.181%
4,CC(C)Oc1ccc2c(=O)c(-c3ccccc3)coc2c1,38.2% (active) and 33.2% (active)
5,O=C1c2cccc(O)c2C(=O)c2c(O)cccc21,-19.1%
6,O=C1OC2(c3cc(Br)c(O)c(Br)c3Oc3c2cc(Br)c(O)c3Br)c2c(Cl)c(Cl)c(Cl)c(Cl)c21,-3.67%
7,C#C[C@]1(O)CC[C@H]2[C@@H]3CCc4cc(OC)ccc4[C@H]3CC[C@@]21C,-12.2%
8,O=C(/C=C/c1ccccc1)OCc1ccccc1,33.8% (active)
9,C[C@]12CC[C@H]3[C@@H](CCC4=CC(=O)CC[C@@]43C)[C@@H]1CC[C@@H]2C(=O)CO,-34.2%
10,COC(=O)Nc1nc2ccc(S(=O)c3ccccc3)cc2[nH]1 (stereo not given),3.15% (active)
11,CCOC(=O)C(C#N)=C(c1ccccc1)c1ccccc1,-21.7%
12,C#C[C@]1(O)CC[C@H]2[C@@H]3CCC4=Cc5oncc5C[C@]4(C)[C@H]3CC[C@@]21C,-54.8%
13,COc1ccc(OC)c(C(O)CNC(=O)CN)c1 (stereo not given),-0.419%

# Same assay, conditions: ERR reporter cell line, ONE-Glo luciferase, 18 h; at 92.4 µM (top of the series)
row,SMILES,"activity change, positive = activation"
1,Cn1cnc([N+](=O)[O-])c1Sc1ncnc2nc[nH]c12,19.9% (active)
2,CC(CCC(=O)O)(c1ccc(O)cc1)c1ccc(O)cc1,1.54% and 1.03%
3,COC(=O)CCC(=O)OC,8.82% and 7.51%
4,CCCC(=O)O,4.22% and -0.802%
5,c1ccc2cc(Nc3ccc(Nc4ccc5ccccc5c4)cc3)ccc2c1,1.47% and 5.2%
6,CC(C)CC(C)(O)C#CC(C)(O)CC(C)C (stereo not given),-11.8% and -19.1%
7,CC(C(=O)O)c1cccc(C(=O)c2ccccc2)c1 (stereo not given),2.6%
8,C/C=C/C(=O)O,7.56% and 0.71%
9,O=C1c2cccc(O)c2C(=O)c2c(O)cccc21,-20.9%
10,O=C1OC2(c3cc(Br)c(O)c(Br)c3Oc3c2cc(Br)c(O)c3Br)c2c(Cl)c(Cl)c(Cl)c(Cl)c21,-28%
11,CCOCCOCCO,-1.39% and 2.46%
12,COC(C)COC(C)COC(C)CO (stereo not given),-7.02% and 0.149%
13,CC(C)OB(OC(C)C)OC(C)C,-0.608% and 0.13%
14,C#C[C@]1(O)CC[C@H]2[C@@H]3CCc4cc(OC)ccc4[C@H]3CC[C@@]21C,-15.3%
15,Nc1ncnc2nc[nH]c12,111% (active)
16,O=C(/C=C/c1ccccc1)OCc1ccccc1,36.2% (active)
17,C[C@]12CC[C@H]3[C@@H](CCC4=CC(=O)CC[C@@]43C)[C@@H]1CC[C@@H]2C(=O)CO,-55.9%
18,O=C(c1ccccc1)c1ccccc1O,-0.602% and -1.04%
19,COC(=O)Nc1nc2ccc(S(=O)c3ccccc3)cc2[nH]1 (stereo not given),-9.11%
20,CCOC(=O)C(C#N)=C(c1ccccc1)c1ccccc1,-34.2%
21,c1cc(N(CC2CO2)CC2CO2)ccc1OCC1CO1 (stereo not given),-51.1% and -59.2%
22,COc1c(Cl)c(Cl)c(Cl)c(Cl)c1Cl,0.259% and 0.227%
23,O=CCCCC=O,-0.881% and -3.51%
24,CCC(C)c1ccccc1O (stereo not given),-6.99% and 2.48%
25,C#C[C@]1(O)CC[C@H]2[C@@H]3CCC4=Cc5oncc5C[C@]4(C)[C@H]3CC[C@@]21C,-70.8%
26,CCC(C)CO (stereo not given),1.13% and -5.81%
27,COc1ccc(OC)c(C(O)CNC(=O)CN)c1 (stereo not given),-28%

# From PubChem BioAssay (Tox21)
